Results on six molecules are retold here after PubChem BioAssay (NCATS).

Inconclusive results are not listed. Active and inactive are the calls of the source. Unless noted, calls follow the shape of the dose curve; as a rule, active = well fitted curve in the direction sought with a large enough effect; inconclusive = small, poorly fitted or top-dose-only effect, or another doubt; inactive = no such curve, though single readings can be large; an effect the other way counts as inactive or inconclusive.

The nature of assay [1]: qHTS Screen of the MIPE 4.0 Collection Against Ewings Sarcoma (RDES) (AID 1259252). Also: nearly all actives have a fitted effect of over 35% in size. Also: potency is read from the fitted curve at half-maximal effect. In short, it runs like this: (§1)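 Here, cells in 5% FBS RPMI were exposed for two days (48 h) to compound dilutions added four hours after plating. ATP-based CellTiter-Glo luminescence measured viability, normalized to vehicle and no-cell blanks.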
(In general: qHTS replaces the single test concentration by a dilution series.)

Assay [2] in a line: qHTS Screen of the MIPE 4.0 Collection Against Ewings Sarcoma (TC71) (AID 1259253). Also: nearly all actives have a fitted effect of over 40% in size. Also: potency is read from the fitted curve at half-maximal effect. The method, boiled down: as §1
The nature of assay [3]: qHTS Screen of the MIPE 4.0 Collection Against Ewings Sarcoma (EW8) (AID 1259255). Also: nearly all actives have a fitted effect of over 35% in size. Also: potency is read from the fitted curve at half-maximal effect. The method, boiled down: as §1
A short description of assay [4]: qHTS Screen of the MIPE 4.0 Collection Against Ewings Sarcoma (TC32) (AID 1259256). Also: nearly all actives have a fitted effect of over 45% in size. Also: potency is read from the fitted curve at half-maximal effect. In short, it runs like this: as §1
Assay [5] can be described thus: P-glycoprotein substrates identified in KB-8-5-11 adenocarcinoma cell line, qHTS therapeutic library screen (AID 1346987). Also: nearly all actives have a fitted effect of over 65% in size. Also: potency is read from the fitted curve at half-maximal effect. In short, it runs like this: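 Steps: plate 500 KB-8-5-11 cells/well in DMEM + 10% FCS (colchicine removed); pin compounds in dose-response; incubate 72 h, 37 degree C, 5% CO2; add CellTiter-Glo, 5 min; read luminescence.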
For assay [6], the target named is Atrial natriuretic peptide receptor 1 (Homo sapiens) (UniProt P16066). Nature of the assay: Natriuretic polypeptide receptor (hNpr1) antagonism - Pilot screen (AID 1347049; calls by dose curve;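 also: agonist-evoked cGMP luminescence read 20 min after hNppA addition; series mostly up to about 58 µM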). The method, boiled down:
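HEK293 cells co-expressing hNpr1 and the GloSensor pGS-40F cGMP luciferase sensor were preloaded with 2% GloSensor reagent for 2 h. Compounds were added for 30 min at room temperature, then cells were stimulated with 0.1 nM hNppA for 20 min before luminescence readout.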

The target of assay [7] is Atrial natriuretic peptide receptor 2 (Homo sapiens) (UniProt P20594). Nature of the assay: Natriuretic polypeptide receptor (hNpr2) antagonism - Pilot subtype selectivity assay (AID 1347050; calls by dose curve). In short, it runs like this:
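cGMP-sensor HEK293/hNpr2 cells; 2% GloSensor reagent 2 h RT; compounds 30 min; baseline luminescence read; 1 nM hNppC agonist 20 min RT; final luminescence read by CCD camera. Antagonism = reduced post-agonist signal.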

Assay [8] in a line: NS1 protein of Zika virus - qHTS assay to identify small molecule inhibitors in human HEK 293 cells (AID 1347053). Also: nearly all actives have a fitted effect of over 55% in size. Also: potency is read from the fitted curve at half-maximal effect. The method, boiled down: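 HEK 293 cells pretreated with compound for 1 h, then infected with ZIKV MR766 (MOI 0.5) for 24 h at 37 C. NS1 detected by TR-FRET with two anti-NS1 antibodies; normalized to uninfected (0%) and infected (100%) wells.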
Assay [9] deals with T1, Tyrosine-protein phosphatase non-receptor type substrate 1 (Homo sapiens) + Leukocyte surface antigen CD47 (Homo sapiens) (UniProt P78324+Q08722). Nature of the assay: CD47-SIRPalpha protein protein interaction - LANCE assay qHTS validation (AID 1347057; active = well fitted curve in the direction sought with a large enough effect in the signal ratio, with a control signal flat, not every such curve was filed as active; the % refers to the signal ratio; also: series mostly up to about 38 µM). The method, boiled down: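 First, His-tagged CD47 and Eu-labelled anti-His antibody met the compound for 30 min; next, site-specifically biotinylated SIRPalpha was added for 30 min; finally streptavidin-APC was added before reading the TR-FRET ratio.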
T1 sequence (P78324 whole entry, looked up): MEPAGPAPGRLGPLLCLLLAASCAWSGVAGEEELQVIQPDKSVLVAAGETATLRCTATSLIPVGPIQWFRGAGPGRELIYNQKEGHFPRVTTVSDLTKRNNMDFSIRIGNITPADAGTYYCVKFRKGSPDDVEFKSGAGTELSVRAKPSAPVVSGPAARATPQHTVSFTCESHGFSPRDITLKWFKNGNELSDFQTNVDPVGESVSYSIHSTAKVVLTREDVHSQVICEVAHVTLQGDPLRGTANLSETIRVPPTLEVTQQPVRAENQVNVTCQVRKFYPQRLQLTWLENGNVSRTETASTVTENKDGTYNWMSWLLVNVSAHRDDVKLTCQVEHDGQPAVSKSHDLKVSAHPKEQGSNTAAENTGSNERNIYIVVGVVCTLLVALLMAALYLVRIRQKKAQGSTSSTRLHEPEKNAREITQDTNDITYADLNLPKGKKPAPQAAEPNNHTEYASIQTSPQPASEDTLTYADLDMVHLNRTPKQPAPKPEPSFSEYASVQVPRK
T1 sequence (Q08722 whole entry, looked up): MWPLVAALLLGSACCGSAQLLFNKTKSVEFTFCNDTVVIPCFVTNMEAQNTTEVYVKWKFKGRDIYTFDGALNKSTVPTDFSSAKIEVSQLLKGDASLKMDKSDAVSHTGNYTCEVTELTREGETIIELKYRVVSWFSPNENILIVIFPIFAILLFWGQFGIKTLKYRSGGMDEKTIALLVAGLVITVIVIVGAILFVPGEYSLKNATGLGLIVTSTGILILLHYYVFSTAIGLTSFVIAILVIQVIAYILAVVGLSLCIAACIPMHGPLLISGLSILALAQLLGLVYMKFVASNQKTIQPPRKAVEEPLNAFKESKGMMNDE
A general note: TR-FRET usually uses a lanthanide donor and a delayed reading to cut background.

In assay [10] the target is T1, Tyrosine-protein phosphatase non-receptor type substrate 1 (Homo sapiens) + Leukocyte surface antigen CD47 (Homo sapiens). Nature of the assay: CD47-SIRPalpha protein protein interaction - HTRF assay qHTS validation (AID 1347058; active = well fitted curve in the direction sought with a large enough effect in the signal ratio, not every such curve was filed as active; the % refers to the signal ratio; also: series mostly up to about 38 µM). The method, boiled down: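 TR-FRET read (Ch1/Ch2 ratio) of soluble extracellular CD47 and Avi-biotinylated SIRPalpha domains in PBS pH 7.4 with 0.05% IGEPAL; 7-point compound titration. Sequential 30 min room-temperature steps; non-biotinylated SIRPalpha as control inhibitor.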

Assay [11] has the same target. Nature of the assay: CD47-SIRPalpha protein protein interaction - Alpha assay qHTS validation (AID 1347059).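 Also: bead proximity luminescence from CD47 binding SIRPalpha after compound preincubation with SIRPalpha.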 In short, it runs like this:
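Soluble extracellular domains: Avi-tag biotinylated SIRPalpha (25 nM) preincubated 30 min RT with compound, then 6His-CD47 (12.5 nM) 30 min; Ni-NTA acceptor and streptavidin donor beads (10 ug/mL) 30 min, AlphaScreen read. PBS pH 7.4, 0.05% IGEPAL.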

Chain of Atrial natriuretic peptide receptor 2 (Homo sapiens) (P20594 whole entry, looked up): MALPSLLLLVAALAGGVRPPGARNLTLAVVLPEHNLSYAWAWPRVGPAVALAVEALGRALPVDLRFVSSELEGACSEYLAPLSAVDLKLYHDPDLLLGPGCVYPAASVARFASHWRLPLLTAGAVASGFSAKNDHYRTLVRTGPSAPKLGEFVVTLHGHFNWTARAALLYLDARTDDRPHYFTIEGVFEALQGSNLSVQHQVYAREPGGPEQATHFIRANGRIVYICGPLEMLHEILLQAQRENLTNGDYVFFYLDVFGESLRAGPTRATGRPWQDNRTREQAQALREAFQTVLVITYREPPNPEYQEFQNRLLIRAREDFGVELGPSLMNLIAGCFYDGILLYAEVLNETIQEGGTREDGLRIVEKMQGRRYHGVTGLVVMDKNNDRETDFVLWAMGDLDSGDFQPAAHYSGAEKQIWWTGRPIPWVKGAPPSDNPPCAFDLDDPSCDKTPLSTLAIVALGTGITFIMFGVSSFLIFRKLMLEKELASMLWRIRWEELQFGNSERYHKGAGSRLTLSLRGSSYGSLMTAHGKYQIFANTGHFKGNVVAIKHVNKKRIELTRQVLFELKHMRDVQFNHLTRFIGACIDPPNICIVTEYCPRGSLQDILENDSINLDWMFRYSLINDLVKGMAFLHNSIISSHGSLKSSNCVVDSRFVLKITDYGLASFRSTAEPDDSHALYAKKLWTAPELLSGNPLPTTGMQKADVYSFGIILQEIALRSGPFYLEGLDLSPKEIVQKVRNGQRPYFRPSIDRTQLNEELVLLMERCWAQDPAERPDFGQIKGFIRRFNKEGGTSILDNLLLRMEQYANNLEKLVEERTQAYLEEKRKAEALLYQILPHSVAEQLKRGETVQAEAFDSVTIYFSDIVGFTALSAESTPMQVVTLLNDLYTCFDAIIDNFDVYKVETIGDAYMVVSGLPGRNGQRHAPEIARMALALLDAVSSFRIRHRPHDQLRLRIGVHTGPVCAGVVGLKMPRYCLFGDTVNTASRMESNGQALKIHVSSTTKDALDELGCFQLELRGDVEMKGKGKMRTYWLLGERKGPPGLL
Chain of Atrial natriuretic peptide receptor 1 (Homo sapiens) (P16066 whole entry, looked up): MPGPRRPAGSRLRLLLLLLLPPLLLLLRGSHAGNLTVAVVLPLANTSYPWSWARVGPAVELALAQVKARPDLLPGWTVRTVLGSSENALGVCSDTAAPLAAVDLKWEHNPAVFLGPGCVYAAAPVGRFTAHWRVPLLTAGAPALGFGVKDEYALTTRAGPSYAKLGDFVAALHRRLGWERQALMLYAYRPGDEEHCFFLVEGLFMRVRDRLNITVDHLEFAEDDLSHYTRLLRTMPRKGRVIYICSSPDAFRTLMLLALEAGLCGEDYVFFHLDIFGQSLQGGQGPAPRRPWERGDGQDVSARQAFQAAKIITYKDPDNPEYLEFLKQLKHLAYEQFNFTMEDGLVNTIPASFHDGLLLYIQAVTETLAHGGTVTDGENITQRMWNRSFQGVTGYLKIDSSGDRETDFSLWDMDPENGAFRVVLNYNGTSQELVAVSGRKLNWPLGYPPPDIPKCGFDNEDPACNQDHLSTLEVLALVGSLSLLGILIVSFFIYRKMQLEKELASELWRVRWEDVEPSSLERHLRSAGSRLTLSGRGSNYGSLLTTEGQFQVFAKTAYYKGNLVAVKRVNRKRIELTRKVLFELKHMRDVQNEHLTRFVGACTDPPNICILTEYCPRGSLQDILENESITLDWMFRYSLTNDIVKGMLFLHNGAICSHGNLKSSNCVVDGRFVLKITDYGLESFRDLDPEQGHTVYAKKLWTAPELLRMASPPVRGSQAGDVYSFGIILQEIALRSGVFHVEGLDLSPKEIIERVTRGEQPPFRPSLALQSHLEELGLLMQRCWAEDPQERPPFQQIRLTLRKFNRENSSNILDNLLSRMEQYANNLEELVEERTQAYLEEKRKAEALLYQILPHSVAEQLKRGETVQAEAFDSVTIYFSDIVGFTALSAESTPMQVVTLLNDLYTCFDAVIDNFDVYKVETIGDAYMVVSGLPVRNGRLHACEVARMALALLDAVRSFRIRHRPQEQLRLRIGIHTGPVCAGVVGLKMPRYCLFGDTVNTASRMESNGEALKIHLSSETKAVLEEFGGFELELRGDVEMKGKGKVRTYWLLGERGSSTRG

Regarding `COC(=O)[C@@H](N)CCCN=C(N)N[N+](=O)[O-]`, the Potency entry in [1], in assay [2], in assay [3], in assay [4], in [5] and in [6] was “inactive” each time. Also, the Potency entry in assay [7], in assay [8] and in [11] was “inactive” throughout. In addition, the outcome in assay [9] and in [10] was inactive.

In the case of `C#C[C@]1(O)C=C[C@@H]2[C@@H]3CCC4=CC(=O)CC[C@@H]4[C@H]3CC[C@@]21CC`, the Potency result in assay [1], in assay [2], in [3], in assay [4] and in assay [8] was “inactive” in each case.

Regarding `CC(C)[C@]12O[C@@H]1[C@@H]1O[C@]13[C@]1(O[C@H]1C[C@@H]1C4=C(CC[C@@]13C)C(=O)OC4)[C@H]2O`, the Potency entry in [1], in [2], in [3] and in assay [4] was “inactive” each time. Also, in assay [5], the Potency is 0.001 µM (active).

With `CC[C@@H]1[C@@H](C)O[C@@](O)([C@@H](C)[C@H](O)[C@H](C)[C@H]2OC(=O)C=CC=C[C@@H](C)[C@@H]([C@@H](C)[C@@H](O)[C@H](C)[C@@]3(O)C[C@H](O[C@H]4C[C@H](O)[C@H](O)[C@H](C)O4)[C@H](CC)[C@@H](C)O3)OC(=O)C=CC=C[C@@H]2C)C[C@H]1O[C@H]1C[C@H](O)[C@H](O)[C@H](C)O1`, the Potency in assay [1] is 0.662 µM (active); in assay [2] it was 0.59 µM (active); in [3], 0.59 µM (active); in [4], 0.662 µM (active); in [5] it was 3.32 µM (active); in [8], 1.05 µM (active).

Take `CCN1C[C@]2(OC(=O)c3ccccc3NC(C)=O)CC[C@H](OC)[C@@]34[C@H]5CC6[C@@H](OC)C[C@](O)(C(C[C@@H]23)[C@@H]14)[C@@]5(O)[C@@H]6OC`: the Potency entry in assay [1], in assay [2], in assay [3], in [4], in [5] and in [8] was “inactive” in each case.

With `CC1=C(O)C(=O)C=C2C1=CC=C1[C@@]2(C)CC[C@@]2(C)[C@@H]3C[C@](C)(C(=O)O)CC[C@]3(C)CC[C@]12C`, the Potency in [1] is 1.32 µM (active); in [2], 1.18 µM (active); in [3], 0.935 µM (active); in [4], 0.833 µM (active); in assay [5] it was 2.96 µM (active); in assay [8], 2.96 µM (active).
